Sampled rows, rich in hits. Any-hit rate of the full collection: about 2.2%.
FUS suppressor: suppressors of FUS proteinopathy in yeast | S. cerevisiae FUS-expressing, growth rescue, OD600, 24 h | Potency, µM (doses to about 76.6 µM), most hits filed as activators | 0.24% of 390,000 active;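 also: plate controls were DMSO vehicle for no effect and reference control for full effect; nearly all actives have a fitted effect of over 55% in size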
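Absorbance at 600 nm, taken 24hr after compound addition, measured rescue of FUS-yeast growth at 30C. Induction used 2% galactose with seeding at OD 0.005. Controls: CP55940 from 92uM final, DMSO only.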
Abeta rescue: restores growth of yeast expressing A-beta42 peptide; yeast expressing A-beta42, growth rescue, OD600, 48 h; response scale: 0% DMSO, 100% iron-clioquinol control; Potency, µM (highest dose often 46.1 µM), most hits filed as activators; 0.063% of 410,000 active; AID 1347071; also: nearly all actives have a fitted effect of over 55% in size
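Yeast A-beta toxicity model in growth medium with pinned compounds, 48 h at 30 C; growth read as absorbance at 600 nm. Normalized to FeCl3/clioquinol equimolar mix (positive) and DMSO (negative).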
Mito fusion yeast: inhibitors of mitochondrial division or activators of mitochondrial fusion. S. cerevisiae fusion-defective mutant growth rescue, CellTiterGlo 48 h. Potency, µM (titrated, usually from 46.1 µM), for the others: at the top dose growth rescue (activation), most hits filed as activators. 0.23% of 320,000 active. AID 485298; also: % of control where 0% means no effect; nearly all actives have a fitted effect of over 45% in size
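Yeast fusion mutant, YPEG (non-fermentable carbon), compound, 48 h at 37C non-permissive; CellTiterGlo added, 10 min RT, luminescence read. Rescued growth = division inhibition.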
TDP43 rescue: inhibitors of TDP-43 toxicity in yeast | TDP-43 expressing yeast growth rescue, BacTiter-Glo, 24 h | Potency, µM (highest dose often 46.1 µM), without a hit: top-dose growth rescue (activation), actives largely listed as activators | 1.8% of 410,000 active | AID 652104; also: % of control where 0% means no effect; nearly all actives have a fitted effect of over 50% in size
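In this qHTS, compounds that restore growth of yeast expressing TDP-43 appear as activators. Cells (OD600=0.02, galactose medium, raffinose-pregrown) are incubated with compound 24 hr at 30 deg C and growth is quantified by BacTiter-Glo.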
aSyn rescue: inhibitors of alpha-synuclein toxicity in yeast; 0.14% of 370,000 active; Yeast expressing alpha-synuclein, growth rescue, BacTiter-Glo, 24 h; Potency, µM (titrated, usually from 46.1 µM), without a hit: top-dose growth rescue (activation), usual class: activators; also: % of control where 0% means no effect; nearly all actives have a fitted effect of over 65% in size
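Galactose-induced alpha-syn yeast (OD600=0.02, raffinose-pregrown) + pinned cpd, 24 hr, 30 deg C; growth by BacTiter-Glo luminescence. Growth restoration scores as activation.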
* hit, by the source's call; i = inactive; ? = inconclusive; · = no result given; ! = not confirmed by another sample. Calls follow the shape of the dose curve; as a rule, active = well fitted curve in the direction sought with a large enough effect; inconclusive = small, poorly fitted or top-dose-only effect, or another doubt; inactive = no such curve, though single readings can be large; an effect the other way counts as inactive or inconclusive. Potency is read from the fitted curve at half-maximal effect.

SMILES	FUS suppressor	Abeta rescue	Mito fusion yeast	TDP43 rescue	aSyn rescue
Cc1ccc(-c2nnc(NC(=O)COc3ccc(F)cc3Cl)o2)cc1C	i	·	·	·	·
CCC(C(=O)Nc1nc(C)c(C)s1)c1ccccc1 (stereo not drawn)	i	?	-10%	18µM*	-2%
CCOC(=O)Cn1c2ccc(C)cc2c2nc(C)sc21	i	i	4%	16µM*	-8%
O=C(O)c1[nH]n(-c2ccc(S(=O)(=O)O)cc2)c(=O)c1N=Nc1ccc(S(=O)(=O)O)cc1	·	·	·	·	1%
CC1(C)CC(N2CCN(CCO)CC2)=CC(=S)N1	i	i	1%	?	18µM*
COc1cccc(CN2C(=O)[C@@H]3Cc4c([nH]c5ccccc45)C(C)(C)N3C2=O)c1	?	10µM*	·	·	·
CC(NC(=O)C12CC3CC(CC(C3)C1)C2)C(=O)NN=Cc1ccc([N+](=O)[O-])o1 (stereo not drawn)	i	i	·	14%	1%
COc1ccc(C(O)c2nc(-c3ccc4ccccc4c3)cs2)cc1 (stereo not drawn)	i	i	·	3%	3.5µM*
C[C@H]1[C@@H](N(C)C)CC[C@@]23CCCN2C(=O)CCC[C@@H]13	i	·	·	·	·
COc1ccc(Nc2nnc(SCC(=O)/C=C3/N(C)c4ccccc4C3(C)C)s2)cc1	·	i	?	11µM*	14%
COc1ccc(-c2ccc(C(=O)NCc3ccncc3)c3occc23)c(C)c1	i	i	·	15%	16%
COC(=O)/C(=C1/Oc2ccc(C(C)(C)C)cc2S1)C(F)(F)F	i	i	-2%	13%	6%
Cc1ccc(CC(=O)NCc2nc(-c3ccccc3)no2)cc1	i	i	·	13µM*	·
Clc1ccccc1CSc1nncn1NC/C=C/c1ccccc1	·	i	22µM*	0%	23%
COc1ccc(C2CC2/C(C)=N/OC(=O)C2CC2)cc1 (stereo not drawn)	i	i	29%	14µM*	-20%
Cc1ccc2[nH]c(-c3cccc(N)c3)cc2c1	?	i	-4%	22µM*	12%
Cc1ccc(CNC(=O)c2c3c(nc4ccccc24)C(=O)N(C2CCCCC2)C3)cc1	i	i	·	18%	·
COc1cccc(NCc2nnc(SC(C(=O)N(C)C)c3ccccc3)n2C2CCCCC2)c1 (stereo not drawn)	·	·	·	·	6%
Cc1cc(C)c(C)c(S(=O)(=O)N2CCC(C(=O)N3CCN(c4ccc(F)cc4)CC3)CC2)c1C	i	i	·	?	8%
CCOc1ccc(NC(=O)C2=C(C)C(=O)OC23CCC(C)CC3)cc1 (stereo not drawn)	i	?	-6%	20µM*	6%
CC1CCCc2sc3nc(NCc4ccco4)n4ncnc4c3c21 (stereo not drawn)	i	i	?	-7%	-16%
O=C(NCCO)[C@H](Cc1ccccc1)NC1(C(=O)NCCN2CCOCC2)CCCCC1	i	·	·	·	·
Cc1ccc(C(=O)Nc2nnc(-c3ccco3)o2)cc1	i	i	0%	7%	19%
COC(=O)c1ccc(OCC(=O)c2ccccc2OC)cc1	i	i	5%	11µM*	0%
CCCCCCSc1ccc(-c2nc3ccc(Cl)cn3c2NCCCC)cc1OC	i	i	·	17%	-2%
SMILES	FUS suppressor	Abeta rescue	Mito fusion yeast	TDP43 rescue	aSyn rescue
O=C(Nc1ccccc1)N1CCN(c2nc(-c3ccccc3)ns2)CC1	i	i	8%	11µM*	-3%
Clc1ccc2[nH]c(-c3ccccc3)cc2c1	i	?	-2%	11µM*	-16%
c1ccc(OCCNc2ccn3nc(-c4ccccc4)cc3n2)cc1	i	i	·	27%	3%
Cc1cc(C)c(NS(=O)(=O)c2ccc3c(c2)CC(C)N3C(=O)C2CCC2)c(C)c1 (stereo not drawn)	?	i	·	11µM*	·
CCc1nonc1NC(=O)COc1ccc(Cl)c(C)c1	i	i	9%	20%	-5%
Cc1cccc(C(=O)NC(=S)NNC(=O)c2ccc(Cl)cc2)c1	·	3.2µM*	-13%	?	?
Cc1cc(Cl)ccc1Nc1ncnc2onc(C)c12	i	i	·	36%	·
COc1ccc(N2CCN(C(c3nnnn3C3CCCC3)C(C)C)CC2)cc1 (stereo not drawn)	i	i	13µM*	-4%	5%
COc1ccccc1CNC(=O)c1cn(C)c2ccc(S(=O)(=O)N(C)C3CCCCC3)cc2c1=O	i	i	·	16%	·
Cc1cc(C)n2nc(SCc3c(F)cccc3Cl)nc2n1	i	i	1%	?	-3%
CCOC(=O)[C@@H]1[C@H]2COc3cc(OC)ccc3[C@H]2N2C(=O)N(c3ccc(Cl)cc3)C(=O)[C@]12C	?	i	·	19%	9%
CC(=NNC(=O)CSc1nnc(-c2ccccc2)n1-c1ccccc1)c1cccc([N+](=O)[O-])c1	i	·	·	·	·
Cn1c(N)c(C(C[N+](=O)[O-])c2ccccc2Cl)c(=O)n(C)c1=O (stereo not drawn)	i	i	·	14µM*	-25%
CC(=O)c1ccc(NC(=O)c2noc(C(C)C)c2[N+](=O)[O-])cc1	i	i	0%	18µM*	-13%
COc1ccc2nc3oc(C(=O)N4CC(C)CC(C)C4)cc3cc2c1 (stereo not drawn)	i	i	8%	13µM*	8%
CC(C)Sc1nnc2c3ccccc3n(C)c2n1	·	·	·	·	-11%
Nc1cc(-c2ccc(Br)cc2)nn1Cc1ccccc1	i	?	11%	20µM*	-1%
O=C(C1COc2ccccc2O1)N1CCN(Cc2ccc(Br)cc2F)CC1 (stereo not drawn)	i	?	11µM*	-3%	14%
CCOc1ccccc1NC(=O)CSc1ccc(-c2ccco2)nn1	i	i	-1%	?	-3%
O=S(=O)(c1ccc(F)cc1)N1CCN(c2nc(-c3ccccc3)nc3cc(Cl)ccc23)CC1	·	·	·	·	6%
O=C(NC(=S)NCc1ccccc1Cl)c1cccs1	·	i	·	18µM*	-14%
COc1ccc(C2(C)NC(=O)N(Cc3cc(Cl)cc4c3OCOC4)C2=O)cc1OC (stereo not drawn)	35µM*	i	-2%	-7%	-6%
O=C(/C=C/c1ccccc1)NC(=S)NNC(=O)c1cnccn1	i	i	-11%	-84%	-47%
COc1cccc(NC(=O)CCSc2ccc3ccccc3n2)c1	·	i	21%	13µM*	13%
CCCNC(=O)c1oc2ccc3c(c2c1C)C(=O)CC(C)(C)O3	i	i	-1%	14µM*	-2%
Cc1ccc2nc(NC(=O)CSc3nccn3Cc3ccc(F)cc3)sc2c1	i	?	·	22µM*	?
O=C(O)c1cc2ccccc2c2cc(Br)ccc12	i	i	11µM*	-4%	15%
Cc1ccc(C(=O)Nc2nnc(NC(=S)Nc3ccccc3)s2)cc1	i	i	-12%	13%	-5%
